Inconclusive results are not listed. Where a call stands in place of a potency, no number is given. Calls of active or inactive are those of the source. The call rests on the fitted dose curve; in most records, active means well fitted cell-killing curve with a large enough effect; inconclusive means small, poorly fitted or top-dose-only effect; inactive means no such curve, though single readings can be large or run the other way.
test: qHTS of pediatric cancer cell lines to identify multiple opportunities for drug repurposing: Primary screen for Saos-2 cells (AID 1347097); conditions: Saos-2 viability, CellTiter-Glo ATP luminescence, 48 h; series mostly up to 46 µM; further: nearly all actives have a fitted effect of over 40% in size
Procedure, shortened: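 Phenotypic viability qHTS, 48 h compound exposure, CellTiter-Glo luminescence read-out; multi-concentration dosing so that potency and efficacy derive directly from the primary screen's curves.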
Potency means the concentration at half of the fitted maximal effect.

| SMILES | Potency |
| --- | --- |
| C[N+]1(CC2COC(c3ccccc3)(C3CCCCC3)O2)CCCCC1 (stereo unspecified) | inactive |
| C=C[C@H]1CN2CC[C@H]1C[C@H]2[C@H](O)c1ccnc2ccc(OC)cc12 | inactive |
| CN(C)C(=O)Nc1ccc(Cl)c(Cl)c1 | inactive |
| C[C@@H](O)[C@H]1C(=O)N2C(C(=O)O)=C(S[C@@H]3CN[C@H](CNS(N)(=O)=O)C3)[C@H](C)[C@H]12 | inactive |
| CCOCCn1c(N2CCCN(C)CC2)nc2ccccc21 | inactive |
| N#C/C(=C1\SCC(c2ccccc2Cl)S1)n1ccnc1 (stereo unspecified) | inactive |
| Cc1ccc(O)c([C@H](CCN(C(C)C)C(C)C)c2ccccc2)c1 | inactive |
| CCCCC(CC)COC(=O)c1ccc(N(C)C)cc1 (stereo unspecified) | inactive |
| N#CCC(=O)NN | inactive |
| Cc1cc(NS(=O)(=O)c2ccc(N)cc2)nc(C)n1 | inactive |
| COc1cc(N)c(Cl)cc1C(=O)NC1CCN(Cc2ccccc2)CC1 | inactive |
| CCCCN=C(N)N=C(N)N | inactive |
| CC(C)Cc1ccc(CC(=O)O)cc1 | inactive |
| Oc1c(Cl)cc(Cl)c(Cl)c1Cc1c(O)c(Cl)cc(Cl)c1Cl | 5.96 µM (active) |
| CCN(CC)CCOc1ccccc1C(=O)CCc1ccccc1 | inactive |
| CC(C)n1c(/C=C/[C@@H](O)C[C@@H](O)CC(=O)O)c(-c2ccc(F)cc2)c2ccccc21 | 1.5 µM (active) |
| CC(=O)Nc1ccc(S(=O)(=O)Nc2ccc([N+](=O)[O-])cc2)cc1 | inactive |
| Cc1c[nH]c2ccccc12 | inactive |

| SMILES | Potency |
| --- | --- |
| CCCCCCCCOc1ccc(C(=O)c2ccccc2)c(O)c1 | inactive |
| Nc1nc(-c2ccccc2)c(Br)c(=O)[nH]1 | inactive |
| OC(C#CCN1CCCC1)(c1ccccc1)c1ccccc1 | inactive |
| Nc1ccc(S(=O)(=O)NCc2ccccc2)cc1 | inactive |
| CC(C)Nc1cccnc1N1CCN(C(=O)c2cc3cc(NS(C)(=O)=O)ccc3[nH]2)CC1 | inactive |
| NS(=O)(=O)c1cc2c(cc1Cl)NC(CC1CCCC1)NS2(=O)=O (stereo unspecified) | inactive |
| C=C1c2cccc(O)c2C(O)=C2C(=O)[C@]3(O)C(O)=C(C(N)=O)C(=O)[C@@H](N(C)C)[C@@H]3[C@@H](O)[C@H]12 | inactive |
| Cc1cc(CC(=O)O)c(C)n1-c1ccc(Cl)cc1 | inactive |
| CO[C@]12C[C@@H](COC(=O)c3cncc(Br)c3)CN(C)[C@@H]1Cc1cn(C)c3cccc2c13 | inactive |
| O=C(NC1CCN(CCc2c[nH]c3ccccc23)CC1)c1ccccc1 | inactive |
| Clc1cccc(C(c2ccc3nc[nH]c3c2)n2ccnc2)c1 (stereo unspecified) | inactive |
| Cc1c(-c2ccccc2)oc2c(C(=O)OCCN3CCCCC3)cccc2c1=O | inactive |
| O=C(O)C(Cc1cc(I)c(O)c(I)c1)c1ccccc1 (stereo unspecified) | inactive |
| CC(C)(C)NCC(O)COc1cccc2c1C[C@H](O)[C@H](O)C2 (stereo partly specified) | inactive |
| Cc1nc(-c2ccc(Cl)cc2)oc1COC(C)(C)C(=O)O | inactive |
| NCc1ccccc1Sc1ccccc1CO | inactive |
| C[N+]1(C)CCC(=C(c2ccccc2)c2ccccc2)CC1 | inactive |
| CCO[C@@H]1O[C@H](C(COCc2ccccc2)OCc2ccccc2)[C@H](OCc2ccccc2)[C@H]1O (stereo partly specified) | 26.6 µM (active) |

Reference: PubChem BioAssay (NCATS)
